Results reported in PubChem BioAssay.

biological target: Pro-neuregulin-1, membrane-bound isoform (Homo sapiens) (UniProt Q02297); assay: NRG1 binders on small-molecule microarrays, primary screen, psychiatric disease protein project, biochemical, small-molecule microarray, fluorescence 635/667 (AID 1075); details: NRG1 binding, 635 nm fluorescence, higher = more signal;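 also: score combines 667 nm spot fluorescence with signal to noise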
Sequence (Q02297 whole entry, looked up, canonical isoform): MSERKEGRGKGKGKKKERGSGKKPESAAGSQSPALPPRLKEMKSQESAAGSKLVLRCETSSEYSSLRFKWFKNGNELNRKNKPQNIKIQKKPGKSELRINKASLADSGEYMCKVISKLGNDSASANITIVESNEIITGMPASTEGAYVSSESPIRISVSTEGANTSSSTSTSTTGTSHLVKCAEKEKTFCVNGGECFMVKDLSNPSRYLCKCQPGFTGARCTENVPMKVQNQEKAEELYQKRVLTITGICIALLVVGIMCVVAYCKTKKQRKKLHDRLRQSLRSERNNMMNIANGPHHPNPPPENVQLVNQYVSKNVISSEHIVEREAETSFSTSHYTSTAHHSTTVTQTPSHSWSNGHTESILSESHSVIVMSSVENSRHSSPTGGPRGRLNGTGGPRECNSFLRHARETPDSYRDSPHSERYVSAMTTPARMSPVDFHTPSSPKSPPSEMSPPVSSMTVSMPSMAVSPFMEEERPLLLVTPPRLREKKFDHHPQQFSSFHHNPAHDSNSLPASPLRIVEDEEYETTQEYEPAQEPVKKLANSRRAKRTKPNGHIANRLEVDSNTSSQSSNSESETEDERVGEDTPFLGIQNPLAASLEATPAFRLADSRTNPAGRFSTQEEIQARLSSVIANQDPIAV

Row | Structure (SMILES) | composite z-score
1 | COC(=O)[C@@]1(Cc2ccc(OC)cc2)[C@H]2c3cc(C(=O)N(C)C)n(Cc4ccc(C)c(F)c4F)c3C[C@H]2CN1C(=O)c1ccccc1 | 0.57
2 | CCCC=C(CCC)[C@@H](NS(=O)(=O)c1ccc(-c2ccccc2)cc1)c1ccc(C(=O)OC)cc1 | -0.33
3 | CCOC(=O)[C@H]1C/C=C/C[C@H](C(=O)OCC)C(=O)O[C@H]2[C@@H](OC)O[C@H](CO)[C@@H](OC(=O)Nc3ccc(Br)cc3)[C@@H]2OC1=O | 0.991
4 | C=C[C@H](OC)[C@@H](OC(=O)Nc1ccc(SC)cc1)c1ccc(O)c(F)c1 | 0.756
5 | COCCOC(=O)N1C(=O)[C@@]2(c3cc(C#CCNC(N)=O)ccc31)[C@H](c1ccc(OCCO)cc1)N1[C@H](c3ccccc3)[C@H](c3ccccc3)OC(=O)[C@H]1[C@@H]2C(=O)N1CCCCCCC1 | -0.0446
6 | CN(C)c1ccc(C(O)C2C=CC3C(=O)NC(=O)C3N2Nc2ccc(Cl)cc2Cl)cc1 (configuration not stated) | 1.18
7 | COCCOC(=O)N1C(=O)[C@@]2(c3cc(C#CCC(C(=O)OC)C(=O)OC)ccc31)[C@H](C(=O)N1CCN(c3ncccn3)CC1)[C@H]1C(=O)O[C@H](c3ccccc3)[C@H](c3ccccc3)N1[C@@H]2c1ccc(O)cc1 | 1.07
8 | COCCOC(=O)N1C(=O)[C@@]2(c3ccccc31)[C@H](C(=O)N1CCc3cc(OC)c(OC)cc3C1)[C@H]1C(=O)O[C@H](c3ccccc3)[C@H](c3ccccc3)N1[C@@H]2c1ccccc1OCCO | 0.607
9 | CC(C)=C1C(=O)C(c2ccccc2)=C2CN3C(=O)N(CCc4ccccc4)C(=O)[C@]3(Cc3ccccc3)[C@H]21 | 0.0953
10 | CO[C@H]1COC(=O)CC=C[C@H](C)COC(=O)[C@@H](OCc2ccccc2)C=C[C@@H]1C | 0.311
11 | [N-]=[N+]=NCc1ccccc1C[C@@]1(C(=O)N2CCOCC2)N=C(c2ccc(OCCCO)cc2)O[C@@H]1c1ccccc1N=[N+]=[N-] | 1.13

system: Neuregulin-1 EGF-like domain; assay: binders of neuregulin-1 EGF-like domain, primary screen, biochemical, small-molecule microarray, 635 nm fluorescence (AID 1081); details: small-molecule microarray binding, higher = more signal;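 also: binding of the protein to compounds printed on small-molecule microarray slides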

Row | Structure (SMILES) | composite z-score
12 | CO[C@@H]1COC(=O)CC=C[C@@H](C)[C@H](OC)COC(=O)CC=C[C@H]1C | -0.366
13 | O=C1O[C@H](c2ccccc2)[C@H](c2ccccc2)N2[C@H]1[C@@H](C(=O)Nc1nc3ccccc3s1)[C@]1(C(=O)Nc3ccc(C#CC4(O)CCCCCC4)cc31)[C@H]2c1ccc(O)cc1 | 1.14
14 | O=C1O[C@@H](c2ccccc2)[C@@H](c2ccccc2)N2[C@@H](c3ccccc3OCCO)[C@]3(C(=O)Nc4ccc(C#CC5=CCCCC5)cc43)[C@@H](C(=O)O)[C@H]12 | 1.1
15 | O=C1O[C@@H](c2ccccc2)[C@@H](c2ccccc2)N2[C@@H](c3ccc(O)cc3)[C@]3(C(=O)Nc4ccccc43)[C@@H](C(=O)N3CCN(c4ncccn4)CC3)[C@H]12 | 1.25
16 | C[N+](C)(C)CCCCNC(=O)[C@@H]1C[C@@H]2C(=O)N3CCC[C@H]3C(=O)N2[C@@H]1c1cccc(OCCO)c1 | 1.03
17 | C=CC[C@@]1(C(=O)N2CCOCC2)N=C(c2ccc(OCCCO)cc2)O[C@@H]1c1ccccc1 | 1.08
18 | CCC#CCN(Cc1ccccc1Br)[C@H](/C=C/c1ccccc1)[C@@H](O)Cc1ccccc1 | -0.11
19 | O=C(NCc1ccccc1)c1ccc(Br)cc1[N+](=O)[O-] | 0.341
20 | CC(C)N1CC=CC23O[C@@H]4/C=C\CCCOC(=O)C4[C@H]2C(=O)N(CCCCCO)[C@@H]3C1=O (some centres not stated) | 0.665
21 | O=C1OCC=C[C@H]2OC34C=CCN(Cc5ccccc5)C(=O)[C@H]3N(CCO)C(=O)[C@@H]4[C@@H]12 (some centres not stated) | 0.699
22 | O=C1O[C@H](c2ccccc2)[C@H](c2ccccc2)N2[C@H]1[C@@H](C(=O)NC[C@H](O)c1ccccc1)[C@]1(C(=O)Nc3ccc(C#CC4=CCCCC4)cc31)[C@H]2c1ccc(OCCO)cc1 | 1.02
23 | COc1ccc(-c2ccccc2[C@@H]2N[C@H](C(=O)O)CC[C@H]2C)cc1 | 0.424
24 | CCOC(=O)C[C@H]1[C@H](OC(=O)c2cc3ccccc3oc2=O)[C@@H](NC(=O)C2CCCCC2)c2cc(OCCCO)ccc2N1C(=O)c1ccc2ccccc2n1 | 0.675
25 | NC(=O)NCC#Cc1ccc2c(c1)[C@]1(C(=O)N2)[C@H](C(=O)N2CCCCCCC2)[C@H]2C(=O)O[C@H](c3ccccc3)[C@H](c3ccccc3)N2[C@@H]1c1ccccc1OCCO | 0.589
26 | Cc1ccc(N2C(=O)c3ccccc3[C@@H](C(=O)NCc3ccccc3)[C@@H]2c2ccc(CO)cc2)nc1 | 0.908
27 | COC(=O)C(CC#Cc1ccc2c(c1)[C@]1(C(=O)N2)[C@H](C(=O)N2CCCCCCC2)[C@H]2C(=O)O[C@H](c3ccccc3)[C@H](c3ccccc3)N2[C@@H]1c1ccc(O)cc1)C(=O)OC | -0.466
28 | COc1ccc([Si](C)(C)[C@@H]2[C@@H](CCO)O[C@]3(C(=O)N(Cc4ccc(NC(=O)[C@H](C)O)cc4)c4ccccc43)[C@H]2C)cc1 | 1.19
29 | C=CCNC(=O)[C@@H]1[C@H]2C(=O)O[C@H](c3ccccc3)[C@H](c3ccccc3)N2[C@H](c2ccc(OCCO)cc2)[C@@]12C(=O)N(C(=O)OCCOC)c1ccc(C#CC3(O)CCCCCC3)cc12 | 1.03

Row | Structure (SMILES) | composite z-score
30 | CC1CC/C=C\[C@H]2OC34C=CCN(Cn5nnc6ccccc65)C(=O)[C@H]3N(C(C)CO)C(=O)[C@@H]4C2C(=O)O1 (some centres not stated) | 0.3
31 | COc1ccc([Si](C)(C)[C@H]2[C@H](CC(=O)N(CCO)Cc3ccccc3)O[C@@]3(C(=O)N(C)c4ccccc43)[C@@H]2C)cc1 | 0.938
32 | CO[C@H]1COC(=O)[C@H](CCSC)NC(=O)CC=C[C@@H](C)COC(=O)[C@@H](OCc2ccccc2)C=C[C@@H]1C | 0.782
33 | C=CCOC(=O)[C@@H]1[C@H]2C(=O)O[C@H](c3ccccc3)[C@H](c3ccccc3)N2[C@H](c2ccc(OCCOC(=O)[C@H]3C[C@H]4C(=O)N[C@@H](CCCCNC(C)=O)C(=O)N4[C@H]3c3ccc(O)cc3)cc2)[C@@]12C(=O)Nc1ccc(I)cc12 | 1.17
34 | O=[N+]([O-])c1ccc(C[n+]2ccc3ccc(O)cc3c2)o1 | 1.11
35 | COCCOC(=O)N1C(=O)[C@@]2(c3cc(C#CC4=CCCCC4)ccc31)[C@H](C(=O)NC[C@H](O)c1ccccc1)[C@H]1C(=O)O[C@H](c3ccccc3)[C@H](c3ccccc3)N1[C@@H]2c1ccccc1OCCO | 1.09
36 | CCOC(=O)C1=CC[C@@H](c2ccc(-c3ccc(OCc4ccccc4)cc3)c(OC)c2)N(S(=O)(=O)c2ccc(C)cc2)[C@H]1c1ccccc1 | 0.952
37 | COC(=O)[C@@]1(Cc2ccc(OC)cc2)[C@H]2c3cc(C(=O)N(C)C)n(Cc4ccc(C)c(F)c4F)c3C[C@H]2CN1C(=O)c1ccccc1 | 0.964
38 | CCCC=C(CCC)[C@@H](NS(=O)(=O)c1ccc(-c2ccccc2)cc1)c1ccc(C(=O)OC)cc1 | -0.656
39 | CCOC(=O)[C@H]1C/C=C/C[C@H](C(=O)OCC)C(=O)O[C@H]2[C@@H](OC)O[C@H](CO)[C@@H](OC(=O)Nc3ccc(Br)cc3)[C@@H]2OC1=O | 1.29
40 | C=C[C@H](OC)[C@@H](OC(=O)Nc1ccc(SC)cc1)c1ccc(O)c(F)c1 | 1.03
41 | COCCOC(=O)N1C(=O)[C@@]2(c3cc(C#CCNC(N)=O)ccc31)[C@H](c1ccc(OCCO)cc1)N1[C@H](c3ccccc3)[C@H](c3ccccc3)OC(=O)[C@H]1[C@@H]2C(=O)N1CCCCCCC1 | -0.116
42 | CN(C)c1ccc(C(O)C2C=CC3C(=O)NC(=O)C3N2Nc2ccc(Cl)cc2Cl)cc1 (configuration not stated) | 1.11
43 | COCCOC(=O)N1C(=O)[C@@]2(c3cc(C#CCC(C(=O)OC)C(=O)OC)ccc31)[C@H](C(=O)N1CCN(c3ncccn3)CC1)[C@H]1C(=O)O[C@H](c3ccccc3)[C@H](c3ccccc3)N1[C@@H]2c1ccc(O)cc1 | 1.2
44 | COCCOC(=O)N1C(=O)[C@@]2(c3ccccc31)[C@H](C(=O)N1CCc3cc(OC)c(OC)cc3C1)[C@H]1C(=O)O[C@H](c3ccccc3)[C@H](c3ccccc3)N1[C@@H]2c1ccccc1OCCO | 1.04
45 | CC(C)=C1C(=O)C(c2ccccc2)=C2CN3C(=O)N(CCc4ccccc4)C(=O)[C@]3(Cc3ccccc3)[C@H]21 | -0.318
46 | CO[C@H]1COC(=O)CC=C[C@H](C)COC(=O)[C@@H](OCc2ccccc2)C=C[C@@H]1C | 0.958
47 | [N-]=[N+]=NCc1ccccc1C[C@@]1(C(=O)N2CCOCC2)N=C(c2ccc(OCCCO)cc2)O[C@@H]1c1ccccc1N=[N+]=[N-] | 1.26
